FUS suppressor = FUS proteinopathy suppression in yeast | S. cerevisiae FUS-expressing, growth rescue, OD600, 24 h | Potency, µM (highest dose often 76.6 µM), most hits filed as activators | hit rate 0.24% among 390,000 | AID 1347120;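 note: potency is the fitted concentration of half-maximal effect; plate controls were DMSO vehicle for no effect and reference control for full effect; nearly all actives have a fitted effect of over 55% in size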
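Restored growth of FUS-toxic S. cerevisiae, read as 600 nm absorbance after 24 h at 30C in galactose medium (starting OD 0.005). Controls CP55940 and DMSO.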
Abeta yeast res = A-beta toxicity reversal in yeast; yeast expressing A-beta42, growth rescue, OD600, 48 h; response scale: 0% DMSO, 100% iron-clioquinol control; Potency, µM (highest dose often 46.1 µM), actives largely listed as activators; hit rate 0.063% among 410,000; AID 1347071; note: potency is the fitted concentration of half-maximal effect; nearly all actives have a fitted effect of over 55% in size
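Yeast A-beta toxicity model in growth medium with pinned compounds, 48 h at 30 C; growth read as absorbance at 600 nm. Normalized to FeCl3/clioquinol equimolar mix (positive) and DMSO (negative).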
LDHA inh = inhibitors of human lactate dehydrogenase A; P00338; purified LDHA, NADH/diaphorase-resazurin fluorescence; stronger effect = lower value; activity change, % (values are at about 110 or 230 µM); hit rate 0.15% among 480,000; in the data active = activity change below about -30%; inconclusive = mostly about -25% to -30%;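 note: plate controls were DMSO wells for no effect and wells without enzyme for full effect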
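Human LDH5 (2 nM) was incubated with 0.06 mM NADH and 0.2 mM pyruvate for 5 min at room temperature in Tris pH 7.4. Remaining NADH was coupled through diaphorase/resazurin, and resorufin fluorescence was read at 0 and 20 min.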
aSyn yeast inh = alpha-synuclein toxicity inhibition in yeast; Yeast expressing alpha-synuclein, growth rescue, BacTiter-Glo, 24 h; Potency, µM (titrated, usually from 46.1 µM), inactives show at the top dose growth rescue (activation), hits mostly activators; hit rate 0.14% among 370,000; note: potency is the fitted concentration of half-maximal effect; % of control where 0% means no effect; nearly all actives have a fitted effect of over 65% in size
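Rescue of yeast growth: cells expressing toxic alpha-synuclein, induced in galactose at OD600 0.02, incubated with compound 24 h at 30 C. ATP luminescence quantified growth; inhibitors of toxicity appear as activators.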
TDP43 rescue = rescues yeast growth from TDP-43 toxicity | TDP-43 expressing yeast growth rescue, BacTiter-Glo, 24 h | Potency, µM (doses to about 46.1 µM), without a hit: top-dose growth rescue (activation), hits mostly activators | hit rate 1.8% among 410,000; note: potency is the fitted concentration of half-maximal effect; % of control where 0% means no effect; nearly all actives have a fitted effect of over 50% in size
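Yeast cells expressing TDP-43 under galactose induction are exposed to compounds for 24 hr at 30 deg C. BacTiter-Glo luminescence measures growth, so protective compounds score as activators.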
IDH1 R132H inh = blocks human mutant IDH1 R132H enzyme. O75874. IDH1-R132H enzyme, NADPH consumption, diaphorase/resazurin fluorescence. Potency, µM (titrated, usually from 76.6 µM), inactives show at the highest dose activity change, negative = inhibition, hits mostly inhibitors. hit rate 0.093% among 390,000; note: potency is the fitted concentration of half-maximal effect; % is set by controls: 0 for no effect and ±100 for the full control effect; nearly all actives have a fitted effect of over 65% in size
Target sequence (O75874 whole entry R132H, stated change not applied): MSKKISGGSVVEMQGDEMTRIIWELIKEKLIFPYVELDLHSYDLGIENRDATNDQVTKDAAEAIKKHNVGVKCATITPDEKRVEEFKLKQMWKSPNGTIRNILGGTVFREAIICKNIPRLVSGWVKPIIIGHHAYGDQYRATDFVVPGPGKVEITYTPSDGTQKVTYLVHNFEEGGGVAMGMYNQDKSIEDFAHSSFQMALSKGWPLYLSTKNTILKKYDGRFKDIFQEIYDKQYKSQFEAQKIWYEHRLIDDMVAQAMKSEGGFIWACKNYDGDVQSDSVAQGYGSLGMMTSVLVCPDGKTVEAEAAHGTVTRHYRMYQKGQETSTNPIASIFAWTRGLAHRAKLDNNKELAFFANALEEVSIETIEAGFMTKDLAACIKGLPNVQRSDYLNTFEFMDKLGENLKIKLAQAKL
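IDH1-R132H (0.5 ug/mL) preincubated 30 min with compound, then NADPH (0.016 mM) and alpha-KG (2 mM) added; 80 min at RT, pH 7.5. Remaining NADPH coupled via diaphorase/resazurin to fluorescence (540/590 nm); concentration-response curves normalized to no-enzyme control.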
Numbers without * were called inactive; i = inactive; ? = inconclusive; . = no result given. An excerpt weighted towards active compounds, which were near 2% of everything screened. Unless noted, calls come from the whole dose curve; as a rule, active = well fitted curve in the direction sought with a large enough effect; inconclusive = small, poorly fitted or top-dose-only effect, or another doubt; inactive = no such curve, though single readings can be large; an effect the other way counts as inactive or inconclusive.

SMILES | FUS suppressor | Abeta yeast res | LDHA inh | aSyn yeast inh | TDP43 rescue | IDH1 R132H inh
O=c1oc2ccccc2cc1-c1csc(Nc2ccccc2Cl)n1 | . | . | -1 | . | . | .
CC(=O)Nc1cc(-c2ccccc2)cn2c(-c3ccc(F)c(Cl)c3)cnc12 | ? | i | 2 | -17% | ? | .
CC(C)c1nc2sc3c(=O)[nH]cnc3c2c2c1CCC2 | i | i | 1 | 2% | 22% | 3%
CCCc1ccc(OCc2ccc(C(=O)O)cc2)cc1 | . | . | 2 | . | . | .
Clc1ccc2c(c1)c1cc(Cl)ccc1n2CN1CCOCC1 | i | i | -6 | -25% | 6.3µM* | -7%
COc1cc(/C=C/C(=O)c2cc3ccccc3o2)ccc1OC(C)C | . | . | 13 | . | . | .
CC(C)C[C@H]1COCCS(=O)(=O)N1Cc1cccc(C(F)(F)F)c1 | i | i | 4 | 0% | 14µM* | 18%
Cc1onc(-c2ccccc2)c1C(=O)OCCOc1ccc([N+](=O)[O-])cc1[N+](=O)[O-] | i | i | -1 | 14% | 13µM* | -4%
COc1ccc(-c2c(C)nn3c(C)cc(C)nc23)cc1 | i | i | -2 | -6% | 14µM* | -3%
COc1cc2nc(SCc3ccc(Cl)cc3Cl)n(Cc3cccs3)c(=N)c2cc1OC | i | i | -5 | 0% | 25µM* | 2%
CN(CC(=O)Nc1ccccc1)CC(=O)Nc1ccccc1Cl | i | i | -1 | 10% | 19% | 9%
O=C(Nc1ccc(OC(=O)c2ccco2)cc1)c1ccco1 | i | i | -12 | -36% | -7% | -1%
Cc1cnc(NC(=O)C(C)N2CCN(C)CC2)s1 (configuration not stated) | i | i | -31* | -5% | -2% | -2%
Cc1nc(Cl)sc1C(=O)Nc1cc(F)cc(F)c1 | i | i | -7 | 3% | 11µM* | 3%
N#Cc1ccc(NC(=O)CNc2cc(S(=O)(=O)N3CCCCC3)ccc2N2CCCCC2)cc1 | . | . | 12 | . | . | .
Cc1cccc(Cn2cccc2CNC(=O)NC23CC4CC(CC(C4)C2)C3)c1 | . | . | 2 | . | . | .
O=C(Nc1ccc([N+](=O)[O-])cc1Cl)c1cc(Cl)cc(Cl)c1O | . | . | 2 | -63% | . | .
Oc1cccc2c(NC(=S)Nc3ccc(SC(F)F)cc3)cccc12 | i | i | 9 | -21% | 11µM* | 5%
Cc1ccc(C)c(N2CCN(C(=O)c3ccc4nc(N5CCOCC5)sc4c3)CC2)c1 | ? | i | -1 | 4% | 13µM* | 6%
Cc1nc(-c2ccccc2Cl)sc1C(=O)/C=C/N(C)C | i | i | -4 | -64% | 32µM* | 3%
Cc1cccc(/C(N)=N/OC(=O)c2ccco2)c1 | i | i | -2 | -38% | 22µM* | 5%
COc1ccc(NC(=O)C(c2ccc(OC)cc2)N(C)C(=O)Cc2cccs2)cc1 (configuration not stated) | i | i | -3 | 11% | ? | 22%
Cn1c2ccccc2c(=O)c2ccc(NCc3ccc4c(c3)OCO4)cc21 | i | i | 0 | -19% | 16µM* | -4%
O=C(Nc1nc(-c2ccccn2)cs1)c1ccc(F)c(S(=O)(=O)N2CCOCC2)c1 | i | i | 1 | ? | 26% | 3%
O=C1C=C(c2ccc3c(c2)OCCO3)C[C@@H](c2ccc(F)cc2)C1 | i | ? | -6 | 0% | 22µM* | 2%
SMILES | FUS suppressor | Abeta yeast res | LDHA inh | aSyn yeast inh | TDP43 rescue | IDH1 R132H inh
COc1cc(OC)c(C(=O)O/N=C(\N)c2cccc(C)c2)cc1OC | i | i | 0 | -54% | ? | 11%
CCNc1nc(SC(C)C(=O)NC2CC2)nc2ccccc12 (configuration not stated) | . | . | -14 | . | . | .
Cc1cccc(C)c1NC(=O)CN1CCN(C(=O)CN(C)Cc2cnn(-c3ccccc3)c2)CC1 | . | . | 4 | . | . | .
O=C(Nc1cccc(-c2nc3cccnc3s2)c1)c1ccco1 | i | i | -10 | -7% | 10µM* | 8%
Cc1ccc(-c2noc(CSc3nnc(-c4ccncc4)n3-c3ccc(C)cc3)n2)cc1 | i | i | 2 | 20% | -5% | 2%
COc1ccc(C(=O)/C=C2/C(=O)Nc3ccccc32)c(OC)c1 | i | i | -3 | -1% | 11µM* | 5%
COc1ccc(-c2nc(Cn3c(SCc4ccccc4F)nc4cccnc43)c(C)o2)cc1 | i | i | 1 | . | 32µM* | 8%
Cn1c2ccccc2c(=O)c2c(=O)n(-c3ccc(F)cc3)c(-c3cccs3)nc21 | i | i | 10 | 7% | -14% | -16%
CC(C)(C)C1CCc2nc(NC(=O)Cc3ccccc3)sc2C1 (configuration not stated) | i | i | 3 | . | 32µM* | -3%
CNc1nc(-c2ccccc2)[n+](-c2ccc(C)cc2)s1 | i | i | -12 | -9% | 14µM* | 3%
COCCNc1nc(Oc2cccc3ccccc23)c2sccc2n1 | i | i | 0 | 18% | 16µM* | .
CC(C)CC(=O)Nc1nnc(CCc2ccccc2)s1 | i | i | -1 | -1% | 18% | 12%
Cc1cc(/C=C/C(=O)O)c(C)n1-c1ccc(Cl)cc1 | i | i | -3 | 10µM* | ? | 11%
O=C(NCCc1ccc2c(c1)OCCO2)c1ccc(NC(=O)c2cccs2)cc1 | . | . | 4 | . | . | .
COC(=O)CC1=C(C(=O)OC)C(c2ccc(OC)cc2)C(C#N)=C(N)O1 (configuration not stated) | . | . | 9 | . | . | .
COc1ccc(C(=O)NCCc2c[nH]c3ccccc23)c(F)c1 | . | . | -4 | . | . | .
Cc1cc(C)c(C)c(C(=O)c2ccccc2C(=O)O)c1C | i | i | -1 | ? | -6% | 4%
O=C(NCc1ccc(Cl)cc1)c1ccc(Cl)cc1[N+](=O)[O-] | i | i | -7 | 2% | 4% | -6%
COc1ccc(OC)c(Nc2nc(-c3sc(C)nc3C)cs2)c1 | i | i | 7 | 8% | 22µM* | -2%

Source: PubChem
